Measured values taken from PubChem BioAssay.
The source made the active and inactive calls. Unless noted, no rule for the calls is given here.

Tests used:
[1] = HepG2 liver cancer cell viability effects, profiling panel, resazurin fluorescence, 24 h, PK04 Diversity Set (AID 1172); settings: higher = more signal
[2] = basal S. cerevisiae growth modulation, no modifier, primary screen, OD600, strain BY4716, 24 h, basal condition (AID 1173); settings: OD600, 24 h, higher = more signal, called active from +8 up or from −8 down
[3] = MM1S myeloma cell viability, profiling panel, resazurin fluorescence, basal, 24 h, PK04 Diversity Set (AID 1174); settings: higher = more signal, called active from +8 up or from −8 down;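 also: MM1S multiple myeloma cell line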
[4] = molecular target: Dihydroorotate dehydrogenase (quinone), mitochondrial (Plasmodium falciparum (isolate 3D7)) (UniProt Q08210); assay: PfDHODH enzyme inhibitors, primary screen, biochemical, C-terminal His tag, absorbance 600 nm (AID 1175); settings: DCIP absorbance 600 nm, higher = more signal, called active from +8 up or from −8 down;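 also: recombinant parasite enzyme with a five histidine tag at its C terminus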
Dihydroorotate dehydrogenase (quinone), mitochondrial (Plasmodium falciparum (isolate 3D7)), sequence (Q08210 whole entry, looked up): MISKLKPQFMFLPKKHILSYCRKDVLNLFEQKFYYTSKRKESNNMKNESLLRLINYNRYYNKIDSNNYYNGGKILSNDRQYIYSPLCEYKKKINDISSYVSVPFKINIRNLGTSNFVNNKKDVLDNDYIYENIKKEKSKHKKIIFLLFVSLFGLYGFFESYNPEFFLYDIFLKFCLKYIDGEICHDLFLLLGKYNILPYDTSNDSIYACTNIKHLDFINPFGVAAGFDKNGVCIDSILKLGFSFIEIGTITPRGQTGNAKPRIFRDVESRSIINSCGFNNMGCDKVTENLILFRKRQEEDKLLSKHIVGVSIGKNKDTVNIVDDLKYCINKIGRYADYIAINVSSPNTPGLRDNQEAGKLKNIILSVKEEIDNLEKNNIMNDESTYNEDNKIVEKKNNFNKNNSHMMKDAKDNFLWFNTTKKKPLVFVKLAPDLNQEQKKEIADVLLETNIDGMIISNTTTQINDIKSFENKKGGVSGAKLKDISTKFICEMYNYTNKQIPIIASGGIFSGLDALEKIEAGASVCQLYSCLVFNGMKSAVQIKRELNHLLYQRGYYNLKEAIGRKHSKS

[5] = P. aeruginosa biofilm formation inhibitors, primary screen, strain PAO1, LB-PBS medium, absorbance 600 nm (AID 1176); settings: P. aeruginosa PAO1 growth/biofilm, A600, 12 h; higher = more signal
[6] = S. cerevisiae RM11-1a growth modifiers, primary screen, strain RM11-1a, OD600, basal, 24 h (AID 1177); settings: OD600, 24 h, higher = more signal, called active from +8 up or from −8 down;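 also: cultures grown under basal conditions with no added stressor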
[7] = E. coli acrAB mutant growth effects, primary screen, E. coli filamentation inducers, strain DRC39, OD650, 24 h (AID 1178); settings: higher = more signal, called active from +8 up or from −8 down;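 also: growth measured as culture turbidity by optical density at 650 nm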
[8] = E. coli acrAB mutant growth effects, primary screen, E. coli filamentation inducers, strain DRC39, OD650, 48 h (AID 1179);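 also: screen aims at cell division blockers that make cells filament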; settings: E. coli DRC39 delta-acrAB growth, higher = more signal, called active from +8 up or from −8 down
[9] = RPMI8226 myeloma cell viability, profiling panel, resazurin fluorescence, basal, 24 h, PK04 Diversity Set (AID 1180); settings: higher = more signal;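 also: RPMI8826 multiple myeloma cell line at 5000 cells per well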
[10] = molecular target: E3 ubiquitin-protein ligase XIAP (Homo sapiens) (UniProt P98170); assay: XIAP binders, primary screen, biophysical, small-molecule microarray, fluorescence 635 nm (AID 1181); settings: small-molecule microarray binding, higher = more signal;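 also: score merges 667 nm emission and signal to noise over triplicate slides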
E3 ubiquitin-protein ligase XIAP (Homo sapiens), sequence (P98170 whole entry, looked up): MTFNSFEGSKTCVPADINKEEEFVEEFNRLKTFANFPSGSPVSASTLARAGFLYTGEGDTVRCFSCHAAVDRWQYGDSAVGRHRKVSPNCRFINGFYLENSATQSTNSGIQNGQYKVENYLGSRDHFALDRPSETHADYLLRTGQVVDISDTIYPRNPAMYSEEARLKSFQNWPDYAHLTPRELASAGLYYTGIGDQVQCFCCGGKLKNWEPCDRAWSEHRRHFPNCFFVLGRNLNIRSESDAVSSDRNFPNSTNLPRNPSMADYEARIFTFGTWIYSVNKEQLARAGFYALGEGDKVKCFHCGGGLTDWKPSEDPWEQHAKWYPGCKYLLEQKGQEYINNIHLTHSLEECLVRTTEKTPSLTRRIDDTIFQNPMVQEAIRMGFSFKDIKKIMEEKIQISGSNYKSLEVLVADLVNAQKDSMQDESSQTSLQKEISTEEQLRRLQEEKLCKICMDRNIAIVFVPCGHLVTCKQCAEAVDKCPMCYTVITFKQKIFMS

[11] = tested on: XIP peptide (Xip251-270) binding; assay: small-molecule binders of XIP peptide, primary screen, biochemical, small-molecule microarray, fluorescence 635/667 nm, 0.1 µg/mL protein (AID 1182); settings: fluorescent protein binding, 635 nm, higher = more signal, called active from +8 up or from −8 down
XIP peptide (Xip251-270) = assay: small-molecule binders of XIP peptide, primary screen, biochemical, small-molecule microarray, fluorescence 635/667 nm, 0.5 µg/mL protein (AID 1183); settings: small-molecule microarray binding, fluorescence 635 nm; higher = more signal
[12] = Plasmodium falciparum growth inhibition, primary screen, strain 3D7, DAPI fluorescence, 100 nL (AID 1184);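 also: parasites grown inside human red blood cells in medium with human serum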; settings: P. falciparum 3D7 growth, 3 d, higher = more signal
[13] = molecular target: Homeobox protein Hox-A13 (Mus musculus) (UniProt Q62424); assay: inhibitors of HoxA13-DNA binding, primary screen, biochemical, fluorescence polarization, labeled oligonucleotide (AID 1185); settings: 15 min, higher = more signal, called active from +8 up or from −8 down
Homeobox protein Hox-A13 (Mus musculus), sequence (Q62424 whole entry, looked up): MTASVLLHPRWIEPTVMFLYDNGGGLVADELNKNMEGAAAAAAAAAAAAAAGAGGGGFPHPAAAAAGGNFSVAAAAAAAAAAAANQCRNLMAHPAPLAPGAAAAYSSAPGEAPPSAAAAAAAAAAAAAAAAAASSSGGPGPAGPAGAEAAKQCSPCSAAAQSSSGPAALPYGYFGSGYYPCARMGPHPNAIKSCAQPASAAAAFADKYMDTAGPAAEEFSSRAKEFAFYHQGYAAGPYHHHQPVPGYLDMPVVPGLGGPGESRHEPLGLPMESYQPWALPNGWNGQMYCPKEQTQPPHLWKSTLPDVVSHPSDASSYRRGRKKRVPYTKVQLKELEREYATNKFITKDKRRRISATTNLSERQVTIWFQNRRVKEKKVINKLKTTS

[14] = inhibitors of hydroxyurea-induced Chk1 phosphorylation, primary screen, imaging, HeLa, phospho-Chk1 antibody, percent positive cells (AID 1186); settings: hydroxyurea-induced phospho-Chk1 immunofluorescence imaging, higher = more signal
[15] = inhibitors of hydroxyurea-induced Chk1 phosphorylation, primary screen, imaging, HeLa, phospho-Chk1 nuclear intensity (AID 1187); settings: hydroxyurea-induced phospho-Chk1 immunofluorescence imaging, higher = more signal

## COCCOC(=O)N1C(=O)[C@@]2(c3cc(C#Cc4ccc(OC)cc4)ccc31)[C@H](c1ccc(OCCO)cc1)N1[C@H](c3ccccc3)[C@H](c3ccccc3)OC(=O)[C@H]1[C@@H]2C(=O)N1CCCCCCC1
[1]
  z-score: -0.266
[2]
  z-score: 0.376 (inactive)
[3]
  z-score: 0.699 (inactive)
[4]
  composite z-score: -1.31 (inactive)
[5]
  z-score: 2.17 (inactive)
[6]
  z-score: 0.277 (inactive)
[7]
  z-score: 0.0117 (inactive)
[8]
  z-score: 1.19 (inactive)
[9]
  z-score: 0.746
[10]
  composite z-score: 0.0162
[11]
  composite z-score: 0.92 (inactive)
XIP peptide (Xip251-270)
  composite z-score: 0.768
[12]
  z-score: -2.09
[13]
  z-score: -15.8 (active)
[14]
  z-score: -0.318 (inactive)
[15]
  z-score: -0.217 (inactive)

## [N-]=[N+]=NCc1ccccc1C[C@]1(C(=O)N2CCCCC2)N=C(c2ccc(OCCCO)cc2)O[C@H]1c1ccccc1
[1]
  z-score: 0.116
[2]
  z-score: 1.71 (inactive)
[3]
  z-score: -2.13 (inactive)
[4]
  composite z-score: 0.939 (inactive)
[5]
  z-score: -0.372 (inactive)
[6]
  z-score: 2.8 (inactive)
[7]
  z-score: 0.914 (inactive)
[8]
  z-score: 1.23 (inactive)
[9]
  z-score: -5.14
[10]
  composite z-score: 0.17
[11]
  composite z-score: 0.404 (inactive)
XIP peptide (Xip251-270)
  composite z-score: 0.779
[12]
  z-score: -2.34
[13]
  z-score: -4.35 (inactive)
[14]
  z-score: -0.527 (inactive)
[15]
  z-score: -0.286 (inactive)

## CC(C)C(=C=CC[C@@H](O)c1ccccc1OCCO)C[C@@H](O)c1cc(Cl)cc(Cl)c1O
[1]
  z-score: -0.563
[2]
  z-score: -4.12 (inactive)
[3]
  z-score: -1.35 (inactive)
[4]
  composite z-score: -2.32 (inactive)
[5]
  z-score: 0.354 (inactive)
[6]
  z-score: 0.184 (inactive)
[7]
  z-score: -0.501 (inactive)
[8]
  z-score: -0.796 (inactive)
[9]
  z-score: -0.932
[10]
  composite z-score: -0.232
[11]
  composite z-score: 1.25 (inactive)
XIP peptide (Xip251-270)
  composite z-score: 0.748
[12]
  z-score: -1.39
[13]
  z-score: -3.09 (inactive)
[14]
  z-score: -0.059 (inactive)
[15]
  z-score: 0.189 (inactive)

## CC(C)C[C@@H]1NC(=O)[C@@H]2C[C@H](C(=O)O)[C@H](c3ccc(O)cc3)N2C1=O
[1]
  z-score: -1.68
[2]
  z-score: -0.568 (inactive)
[3]
  z-score: 1.18 (inactive)
[4]
  composite z-score: 0.372 (inactive)
[5]
  z-score: 0.407 (inactive)
[6]
  z-score: -1.11 (inactive)
[7]
  z-score: 2.14 (inactive)
[8]
  z-score: 1.94 (inactive)
[9]
  z-score: 1.16
[10]
  composite z-score: 0.254
[11]
  composite z-score: 1.84 (inactive)
XIP peptide (Xip251-270)
  composite z-score: 0.705
[12]
  z-score: -0.26
[13]
  z-score: -3.43 (inactive)
[14]
  z-score: 0.873 (inactive)
[15]
  z-score: 0.918 (inactive)

## C=CCC(OC(C)=O)[C@@H]1[C@@H](N(Cc2ccc(-c3ccccc3)cc2)C(=O)c2ccc(C)cc2)c2cc(OCCCO)ccc2N1C(=O)c1ccc2ccccc2c1 (stereo not given in full)
[1]
  z-score: -0.643
[2]
  z-score: -0.766 (inactive)
[3]
  z-score: 1.12 (inactive)
[4]
  composite z-score: -1.55 (inactive)
[5]
  z-score: -0.0877 (inactive)
[6]
  z-score: -1.99 (inactive)
[7]
  z-score: 0.406 (inactive)
[8]
  z-score: 0.67 (inactive)
[9]
  z-score: 1.36
[10]
  composite z-score: -0.0357
[11]
  composite z-score: -0.654 (inactive)
XIP peptide (Xip251-270)
  composite z-score: -0.354
[12]
  z-score: -1.26
[13]
  z-score: -0.819 (inactive)
[14]
  z-score: -0.363 (inactive)
[15]
  z-score: -0.221 (inactive)
